# Measured values: PubChem BioAssay
# Activity calls are given as the source filed them.
# What was measured:
# [1] = small molecules captured by biotinylated probe aFSTL3 – biochemical, small-molecule microarray, fluorescence 635/667, stem cell growth factor project, primary screen (AID 1064); conditions: higher = more signal;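 note: measures binding of the biotinylated anti-FSTL3 antibody to printed compounds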
# [2] = binders from COS7 lysate, DM2A8 probe, primary screen, torsin A project, cell lysate, small-molecule microarray, fluorescence 635/667 (AID 1065); conditions: higher = more signal, COS7 lysate expressing mutant human TOR1A
# [3] = small molecules captured by biotinylated probe aFGF2 – biochemical, small-molecule microarray, fluorescence 635/667, stem cell growth factor project, primary screen (AID 1067); conditions: higher = more signal;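 note: measures binding of biotinylated aFGF2 protein to printed compounds on slides; z-score merges feature fluorescence and signal-to-noise across triplicate slides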
# [4] = small molecules captured by biotinylated probe aFGF10 – biochemical, small-molecule microarray, fluorescence 635/667, stem cell growth factor project, primary screen (AID 1071); conditions: higher = more signal;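 note: score merges 667 nm spot intensity and signal to noise from triplicate slides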
# [5] = biological target: Neurogenic locus notch homolog protein 2 (Homo sapiens) (UniProt Q04721); test: small molecules binding Notch2 protein – biochemical, small-molecule microarray, 635 nm fluorescence, stem cell growth factors, primary screen (AID 1073); conditions: higher = more signal
# Chain of Neurogenic locus notch homolog protein 2 (Homo sapiens) (Q04721 whole entry, looked up, canonical isoform): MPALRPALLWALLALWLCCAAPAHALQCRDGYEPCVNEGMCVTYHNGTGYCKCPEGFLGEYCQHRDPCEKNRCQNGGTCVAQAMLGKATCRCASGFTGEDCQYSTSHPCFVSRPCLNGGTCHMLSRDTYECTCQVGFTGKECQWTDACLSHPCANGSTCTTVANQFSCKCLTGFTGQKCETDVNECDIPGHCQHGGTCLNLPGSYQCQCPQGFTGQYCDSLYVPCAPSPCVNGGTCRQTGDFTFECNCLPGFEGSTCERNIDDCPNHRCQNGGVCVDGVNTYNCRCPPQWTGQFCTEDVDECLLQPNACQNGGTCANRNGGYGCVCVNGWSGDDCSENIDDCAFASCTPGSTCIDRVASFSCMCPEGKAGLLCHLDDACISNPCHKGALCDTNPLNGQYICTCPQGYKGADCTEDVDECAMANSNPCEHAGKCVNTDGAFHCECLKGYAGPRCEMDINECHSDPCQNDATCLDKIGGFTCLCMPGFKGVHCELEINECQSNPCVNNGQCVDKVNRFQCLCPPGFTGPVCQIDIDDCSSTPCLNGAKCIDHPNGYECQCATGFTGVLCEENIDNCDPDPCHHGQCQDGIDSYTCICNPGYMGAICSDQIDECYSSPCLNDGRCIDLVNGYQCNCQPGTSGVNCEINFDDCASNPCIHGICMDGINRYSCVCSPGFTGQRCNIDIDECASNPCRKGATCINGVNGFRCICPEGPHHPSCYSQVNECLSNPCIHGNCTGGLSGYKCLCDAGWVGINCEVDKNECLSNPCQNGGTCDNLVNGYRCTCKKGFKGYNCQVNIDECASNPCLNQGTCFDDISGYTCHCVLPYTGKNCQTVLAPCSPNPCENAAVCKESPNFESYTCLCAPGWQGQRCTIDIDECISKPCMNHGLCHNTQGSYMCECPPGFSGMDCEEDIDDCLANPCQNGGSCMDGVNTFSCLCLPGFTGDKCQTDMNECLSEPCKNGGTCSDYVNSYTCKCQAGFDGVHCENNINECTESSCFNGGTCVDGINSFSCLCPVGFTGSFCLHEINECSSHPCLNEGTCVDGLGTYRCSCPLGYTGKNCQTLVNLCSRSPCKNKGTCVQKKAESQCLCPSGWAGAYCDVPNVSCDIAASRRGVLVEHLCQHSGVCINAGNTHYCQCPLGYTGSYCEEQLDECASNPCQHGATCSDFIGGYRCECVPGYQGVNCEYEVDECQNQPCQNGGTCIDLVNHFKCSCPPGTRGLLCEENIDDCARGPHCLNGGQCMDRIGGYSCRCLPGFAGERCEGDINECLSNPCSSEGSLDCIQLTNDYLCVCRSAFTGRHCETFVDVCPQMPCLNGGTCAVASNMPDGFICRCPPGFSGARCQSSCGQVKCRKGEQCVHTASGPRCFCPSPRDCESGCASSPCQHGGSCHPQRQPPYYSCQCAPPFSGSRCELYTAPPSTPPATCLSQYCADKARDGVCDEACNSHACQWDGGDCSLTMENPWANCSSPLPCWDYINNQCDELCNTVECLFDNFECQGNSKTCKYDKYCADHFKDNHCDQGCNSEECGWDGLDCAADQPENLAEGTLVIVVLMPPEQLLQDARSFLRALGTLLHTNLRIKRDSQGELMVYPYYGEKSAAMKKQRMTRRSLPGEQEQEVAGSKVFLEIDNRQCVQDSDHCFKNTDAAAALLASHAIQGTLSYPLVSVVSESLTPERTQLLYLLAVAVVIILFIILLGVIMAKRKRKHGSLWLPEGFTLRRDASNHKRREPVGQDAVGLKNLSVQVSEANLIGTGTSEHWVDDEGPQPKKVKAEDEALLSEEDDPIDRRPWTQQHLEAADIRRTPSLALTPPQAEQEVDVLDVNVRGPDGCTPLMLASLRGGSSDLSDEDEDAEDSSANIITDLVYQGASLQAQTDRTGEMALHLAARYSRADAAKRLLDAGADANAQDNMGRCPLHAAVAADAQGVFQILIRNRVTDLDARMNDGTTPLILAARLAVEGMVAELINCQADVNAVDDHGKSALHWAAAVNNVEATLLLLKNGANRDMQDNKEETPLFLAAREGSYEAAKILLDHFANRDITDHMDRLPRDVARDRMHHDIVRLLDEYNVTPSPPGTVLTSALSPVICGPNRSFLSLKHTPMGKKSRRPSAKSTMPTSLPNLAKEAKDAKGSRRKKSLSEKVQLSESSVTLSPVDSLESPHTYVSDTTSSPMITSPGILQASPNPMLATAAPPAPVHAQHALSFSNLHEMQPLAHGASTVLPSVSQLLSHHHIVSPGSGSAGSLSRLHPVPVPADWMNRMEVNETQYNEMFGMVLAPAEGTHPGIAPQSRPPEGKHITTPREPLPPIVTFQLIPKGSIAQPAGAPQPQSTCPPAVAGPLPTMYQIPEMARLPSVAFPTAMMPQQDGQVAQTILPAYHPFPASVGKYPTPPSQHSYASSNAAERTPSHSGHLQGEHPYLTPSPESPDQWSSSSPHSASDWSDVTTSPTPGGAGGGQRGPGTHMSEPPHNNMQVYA
# [6] = biological target: Pro-neuregulin-1, membrane-bound isoform (Homo sapiens) (UniProt Q02297); test: small molecules binding neuregulin-1 protein – biochemical, small-molecule microarray, fluorescence 635/667, psychiatric disease protein project, primary screen (AID 1075); conditions: NRG1 binding, 635 nm fluorescence, higher = more signal;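 note: score combines 667 nm spot fluorescence with signal to noise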
# Chain of Pro-neuregulin-1, membrane-bound isoform (Homo sapiens) (Q02297 whole entry, looked up, the tested form may be a part, canonical isoform): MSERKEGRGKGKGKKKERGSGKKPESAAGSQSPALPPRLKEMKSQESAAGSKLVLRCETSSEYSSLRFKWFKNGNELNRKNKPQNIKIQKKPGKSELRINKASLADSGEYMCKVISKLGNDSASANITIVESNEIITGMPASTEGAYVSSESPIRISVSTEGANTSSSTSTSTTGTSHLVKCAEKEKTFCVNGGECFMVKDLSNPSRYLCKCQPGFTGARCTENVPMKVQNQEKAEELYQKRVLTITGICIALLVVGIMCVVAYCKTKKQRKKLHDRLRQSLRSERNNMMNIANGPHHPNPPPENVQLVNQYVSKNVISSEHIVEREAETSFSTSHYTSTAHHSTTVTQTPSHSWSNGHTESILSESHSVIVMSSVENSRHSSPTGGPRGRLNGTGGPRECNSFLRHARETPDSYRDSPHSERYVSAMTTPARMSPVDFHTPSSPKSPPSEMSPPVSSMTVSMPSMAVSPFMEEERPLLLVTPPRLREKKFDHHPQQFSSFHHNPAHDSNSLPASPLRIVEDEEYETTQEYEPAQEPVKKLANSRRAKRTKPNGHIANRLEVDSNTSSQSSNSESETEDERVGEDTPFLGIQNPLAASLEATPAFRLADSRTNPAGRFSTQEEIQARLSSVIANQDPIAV
# [7] = system: Neuregulin-1 EGF-like domain; test: small molecules binding NRG1 EGF domain – biochemical, small-molecule microarray, 635 nm fluorescence, primary screen (AID 1081); conditions: higher = more signal;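 note: binding of the protein to compounds printed on small-molecule microarray slides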
# [8] = FRG1 expression reporter modulators in myotubes – cell-based, C2C12 myotubes, firefly/Renilla luciferase, luminescence, FRG1 inhibition for FSHD, primary screen (AID 1084); conditions: FRG1 promoter luciferase, higher = more signal, called active from +8 up or from −8 down
# [9] = small molecules captured by biotinylated probe aFST – biochemical, small-molecule microarray, fluorescence 635/667, stem cell growth factor project, primary screen (AID 1086); conditions: higher = more signal;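 note: score merges 667 nm fluorescence with signal-to-noise of each printed compound spot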
# [10] = binders of probe aHhip on microarray, primary screen, stem cell growth factor project, biochemical, small-molecule microarray, fluorescence 635/667 (AID 1087); conditions: higher = more signal;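 note: score merges spot fluorescence at 667nm with spot signal to noise ratio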
Structure (SMILES),composite z-score [1],composite z-score [2],composite z-score [3],composite z-score [4],composite z-score [5],composite z-score [6],composite z-score [7],z-score [8],composite z-score [9],composite z-score [10]
C[C@@H]1CC[C@H]2C(=O)N3CCC[C@H]3C(=O)N2[C@H]1c1ccc(Br)cc1,-0.162,0.0769,-0.11,-0.121,-0.829,-0.267,0.0421,-0.228 (inactive),-0.0423,0.0274
CCOC(=O)C1=CC[C@@H](c2ccccc2)N(S(=O)(=O)c2ccc(C)cc2)[C@H]1C,-0.386,1.09,0.0257,1.11,1.59,1.45,1.12,-2.8 (inactive),0.691,-0.0994
O=C1C[C@@](C(=O)NC2CC2)(c2ccc([N+](=O)[O-])cc2)[C@@H](c2ccc(CO)cc2I)N1CC12CC3CC(CC(C3)C1)C2,-0.514,-0.407,0.01,0.487,1.05,0.346,1.24,-2.34 (inactive),0.303,-0.184
CC/C=C/C(=O)N(C[C@@H]1CCCO1)[C@@H]1CC(C(=O)NCCO)=C[C@H](Oc2c(I)cc(CO)cc2OC)[C@H]1O,-0.329,0.51,-0.22,0.629,0.347,0.06,0.366,-1.24 (inactive),-0.176,-0.0994
CN(C)C(=O)[C@@]1(Cc2ccccc2N=[N+]=[N-])N=C(c2ccc(OCCCO)cc2)O[C@H]1c1ccccc1CN=[N+]=[N-],0.832,2.05,0.0914,0.665,1.56,1.56,1.23,-2.27 (inactive),0.961,0.0274
COC(=O)[C@@]1(Cc2ccccc2N=[N+]=[N-])N=C(c2ccc(OCCCO)cc2)O[C@H]1c1ccccc1CN=[N+]=[N-],0.413,0.378,-0.0899,-0.136,0.0109,1.12,1.29,-1.38 (inactive),0.69,0.0053
C=CC[C@]1(C(=O)OC)N=C(c2ccc(OCCCO)cc2)O[C@H]1c1ccccc1CN=[N+]=[N-],2.1,0.164,-0.0004,-0.564,-0.543,0.391,0.863,-1.55 (inactive),0.629,-0.0994
COC(=O)[C@@]1(Cc2ccccc2)[C@H]2c3cc(C(=O)N4CCCC4)n(CCN4CNCC4=O)c3C[C@H]2CN1C(=O)c1ccccc1,0.243,1.35,0.106,0.598,1.4,1.71,1.37,1.41 (inactive),0.604,0.209
[N-]=[N+]=NCc1ccccc1[C@H]1OC(c2ccc(OCCCO)cc2)=N[C@@]1(Cc1ccccc1N=[N+]=[N-])C(=O)NCc1ccccc1,0.817,0.155,0.0308,0.622,1.28,0.408,0.807,-1.35 (inactive),0.939,0.0595
C=CCNC(=O)[C@H]1[C@@H]2C(=O)O[C@@H](c3ccccc3)[C@@H](c3ccccc3)N2[C@@H](c2ccc(O)cc2)[C@]12C(=O)Nc1ccc(C#CCNC(N)=O)cc12,0.587,-0.0883,-0.128,-0.608,-1.11,1.07,0.858,-0.477 (inactive),-0.526,-0.21
CCCC[C@@H]1C[C@H]1[C@@H](NC(=O)c1ccccc1)c1ccccc1C(F)(F)F,0.135,0.281,0.149,0.189,1.13,1.97,0.828,0.822 (inactive),0.819,-0.189
COc1ccc([Si](C)(C)[C@@H]2[C@@H](CC(=O)N(CCO)Cc3ccccc3)O[C@]3(C(=O)N(Cc4cccc(N5CCC5=O)c4)c4ccccc43)[C@H]2C)cc1,-0.113,0.861,-0.116,0.434,0.205,0.712,1.13,-0.645 (inactive),0.147,0.0373
O=C1c2ccccc2[C@](Cc2ccccc2I)(C(=O)NCC(F)(F)F)[C@H](c2ccc(CO)cc2)N1Cc1ccccc1C(F)(F)F,-0.379,0.57,-0.0856,0.22,0.902,1,1.2,-0.307 (inactive),1.16,-0.466
O=C(NCC(O)CO)[C@]1(Cc2ccccc2)N=C(c2ccc(OCCCO)cc2)O[C@@H]1c1ccccc1 (stereo not given in full),1.09,2.15,-0.104,-0.512,0.271,0.951,0.868,-1.63 (inactive),0.864,0.189
COCCCNC(=O)[C@@]1(Sc2ccc(C)cc2)CC(=O)N(Cc2cc(C(F)(F)F)cc(C(F)(F)F)c2)[C@@H]1c1ccc(CO)cc1I,1.12,-0.181,-0.147,-0.811,-1.43,2.17,1.35,-0.925 (inactive),-0.265,1.67
CCOC(=O)[C@H]1C/C=C/C[C@H](C(=O)OCC)C(=O)O[C@H]2[C@@H](OC)O[C@H](CO)[C@@H](OC(=O)Nc3ccc(Br)cc3)[C@@H]2OC1=O,0.762,0.475,-0.108,0.28,0.798,0.991,1.29,0.892 (inactive),0.449,-0.0613
CCCC=C(CCC)[C@@H](NS(=O)(=O)c1cccc(C(F)(F)F)c1)c1ccc(C(=O)OC)cc1,2.23,0.131,0.731,-0.0446,0.318,-0.0702,0.53,2.49 (inactive),2.13,0.171
CCOC(=O)C1=CC[C@@H](c2ccc(-c3ccc(OCc4ccccc4)cc3)c(OC)c2)N(S(=O)(=O)c2ccc(C)cc2)[C@H]1c1ccccc1,-0.216,0.448,0.0188,0.668,1.49,1.36,0.952,0.141 (inactive),0.9,0.314
CN1CCC(CCCO)=CC1C1CC1 (stereo not given),-0.389,1.39,-0.199,-0.856,-1.13,-0.345,0.743,-0.901 (inactive),-0.287,-0.251
CCCNC(=O)[C@@H]1c2ccccc2C(=O)N(C2CCCCC2)[C@H]1c1ccc(CO)cc1,-0.162,0.325,-0.0374,0.549,1.41,1.16,1.29,-0.0971 (inactive),0.56,0.0785
C=CCC(OC(C)=O)[C@@H]1[C@@H](N(Cc2ccc(-c3ccccc3)cc2)C(=O)c2ccc(C)cc2)c2cc(OCCCO)ccc2N1C(=O)c1ccc(-c2ccccc2)cc1 (stereo not given in full),-0.0264,-0.192,-0.006,0.0126,-0.245,-0.0564,-0.538,-2.08 (inactive),0.186,-0.405
CCOC(=O)C[C@H]1[C@H](OC(=O)Cc2ccc3c(c2)OCO3)[C@@H](NC(=O)CC(C)C)c2cc(OCCCO)ccc2N1C(=O)c1ccccc1,-0.0798,0.128,0.0021,0.782,0.797,-0.0284,0.855,-1.2 (inactive),0.0004,-0.0994
COc1ccc(-c2cc3c(c(-c4ccccc4)n2)[Si](C(C)C)(C(C)C)O[C@H]3c2ccccc2)cn1,-0.248,0.0094,-0.106,0.144,0.241,0.0264,0.335,-0.68 (inactive),-0.116,0.316
Cc1ccc(S(=O)(=O)N[C@H]2COC(=O)CC=C[C@H](C)COC(=O)N[C@@H](C)C(=O)CC=C[C@@H]2C)cc1,-0.667,1.16,-0.22,0.168,-0.0113,-0.195,0.527,0.502 (inactive),0.0218,0.0053
C=CCNC(=O)[C@H]1[C@@H]2C(=O)O[C@@H](c3ccccc3)[C@@H](c3ccccc3)N2[C@@H](c2ccccc2OCCO)[C@]12C(=O)N(C(=O)OCCOC)c1ccc(C#CCNC(N)=O)cc12,0.173,0.912,-0.0547,0.149,0.284,1.32,1.06,-1.53 (inactive),0.428,0.0623
CC(=O)Nc1ccc([C@H]2[C@H](C)CC[C@H]3C(=O)N4[C@@H](CC[C@@H](C)[C@@H]4c4ccc(NC(C)=O)cc4)C(=O)N32)cc1,-0.508,0.482,-0.1,0.908,0.68,0.566,1.1,0.103 (inactive),0.0863,0.132
O=C1O[C@@H](c2ccccc2)[C@@H](c2ccccc2)N2[C@@H](c3ccc(OCCO)cc3)[C@]3(C(=O)Nc4ccc(C#CCCO)cc43)[C@@H](C(=O)N3CCN(c4ncccn4)CC3)[C@H]12,-0.375,0.388,0.0364,0.617,0.731,1.2,1.2,0.126 (inactive),0.488,-0.171
O=C1O[C@H](c2ccccc2)[C@H](c2ccccc2)N2[C@H]1[C@@H](C(=O)NC[C@H](O)c1ccccc1)[C@]1(C(=O)Nc3ccc(C#CC4(O)CCCCCC4)cc31)[C@H]2c1ccc(OCCO)cc1,0.247,0.634,0.0589,0.577,1.19,1.02,1.24,1.04 (inactive),0.388,0.0024
